# According to paper PMC7862700, “An all-to-all approach to the identification of sequence-specific readers for epigenetic DNA modifications on cytosine”:
# Tests used:
# Experiment in all cases: DAPPL (digital affinity profiling via proximity ligation, sequencing); 10 mM Tris-HCl pH 7.5, 50 mM NaCl, 1 mM DTT, 4% glycerol, room temperature, 30 min; GST-TFs on glutathione beads, 16-mer random dsDNA library, 0.1% formaldehyde crosslink after washing; high values mean tight binding
# FEV = biological target: T1, FEV (Homo sapiens, UniProt Q99581 1-238); settings: protein: recombinant; tags: N-terminal GST; dsDNA, one strand shown
# T1 sequence: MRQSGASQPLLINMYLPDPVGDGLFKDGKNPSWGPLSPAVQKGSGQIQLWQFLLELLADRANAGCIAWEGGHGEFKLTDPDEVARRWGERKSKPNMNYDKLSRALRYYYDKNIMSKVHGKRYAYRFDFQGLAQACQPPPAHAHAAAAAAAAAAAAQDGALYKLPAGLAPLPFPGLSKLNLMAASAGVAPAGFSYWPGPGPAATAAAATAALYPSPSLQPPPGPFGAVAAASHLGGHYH
# Outline: (§1)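 A tag-only sample was pooled with DNA-barcoded human transcription factors that had been expressed in yeast as GST fusions and captured on glutathione beads. The pools were incubated for 30 min at room temperature with 200 nmole of a random double-stranded 16-mer DNA library in Tris/NaCl/DTT/glycerol buffer, then washed, crosslinked with 0.1% formaldehyde, proximity-ligated (BsaI/T4 ligase, 1 h, 37 °C), PCR-amplified and sequenced on an Illumina NextSeq500. Binding signal is each hexamer's read frequency for a factor divided by its frequency for the tag-only sample.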
# ETV5 = ETV5 (Homo sapiens, UniProt P41161 1-510); settings: protein: recombinant; tags: N-terminal GST; dsDNA, one strand shown
# Sequence of ETV5 (P41161 whole entry): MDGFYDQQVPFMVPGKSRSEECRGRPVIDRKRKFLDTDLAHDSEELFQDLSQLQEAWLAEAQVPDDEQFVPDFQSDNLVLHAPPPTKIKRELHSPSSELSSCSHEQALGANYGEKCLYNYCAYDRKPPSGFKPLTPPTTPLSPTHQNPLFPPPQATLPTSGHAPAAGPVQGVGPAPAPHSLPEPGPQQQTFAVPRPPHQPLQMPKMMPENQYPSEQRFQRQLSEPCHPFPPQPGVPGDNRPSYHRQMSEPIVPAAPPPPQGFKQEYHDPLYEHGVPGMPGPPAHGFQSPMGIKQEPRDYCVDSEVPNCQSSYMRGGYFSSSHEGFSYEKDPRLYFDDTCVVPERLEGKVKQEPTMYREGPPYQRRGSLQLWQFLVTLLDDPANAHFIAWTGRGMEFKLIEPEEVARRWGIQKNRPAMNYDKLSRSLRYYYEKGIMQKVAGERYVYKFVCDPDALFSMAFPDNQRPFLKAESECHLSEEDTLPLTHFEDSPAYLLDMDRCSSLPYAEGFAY
# Outline: as §1
# HSF1 = HSF1 (Homo sapiens, UniProt Q00613 1-529); settings: protein: recombinant; tags: N-terminal GST; chain copies: 3; dsDNA, one strand shown
# Sequence of HSF1 (Q00613 whole entry): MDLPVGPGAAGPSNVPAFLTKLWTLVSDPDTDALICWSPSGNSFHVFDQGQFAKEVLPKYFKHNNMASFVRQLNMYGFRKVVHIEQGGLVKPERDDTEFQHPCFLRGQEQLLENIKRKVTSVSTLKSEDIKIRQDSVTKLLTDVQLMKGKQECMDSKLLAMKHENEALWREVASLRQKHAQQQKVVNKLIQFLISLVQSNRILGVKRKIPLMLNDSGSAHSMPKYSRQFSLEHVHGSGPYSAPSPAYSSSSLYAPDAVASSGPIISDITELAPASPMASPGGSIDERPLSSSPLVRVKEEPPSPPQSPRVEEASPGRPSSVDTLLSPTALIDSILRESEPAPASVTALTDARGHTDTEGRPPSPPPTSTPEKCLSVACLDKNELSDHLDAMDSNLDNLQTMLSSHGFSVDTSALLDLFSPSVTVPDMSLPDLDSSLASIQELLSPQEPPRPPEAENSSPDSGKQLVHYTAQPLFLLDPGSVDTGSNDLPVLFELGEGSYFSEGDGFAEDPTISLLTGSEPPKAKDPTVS
# Outline: as §1
# SPIC = biological target: T2, SPIC (Homo sapiens, UniProt Q8N5J4 1-248); settings: protein: recombinant; tags: N-terminal GST; dsDNA, one strand shown
# T2 sequence: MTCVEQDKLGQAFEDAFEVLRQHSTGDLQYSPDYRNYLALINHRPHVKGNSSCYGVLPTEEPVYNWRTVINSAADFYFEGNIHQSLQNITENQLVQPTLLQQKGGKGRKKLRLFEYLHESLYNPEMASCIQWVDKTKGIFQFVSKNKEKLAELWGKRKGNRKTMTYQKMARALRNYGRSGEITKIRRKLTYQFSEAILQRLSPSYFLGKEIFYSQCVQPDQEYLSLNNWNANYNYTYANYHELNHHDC
# Outline: as §1
# ELF4 = ELF4 (Homo sapiens, UniProt Q99607 1-663); settings: protein: recombinant; tags: N-terminal GST; dsDNA, one strand shown
# Sequence of ELF4 (Q99607 whole entry): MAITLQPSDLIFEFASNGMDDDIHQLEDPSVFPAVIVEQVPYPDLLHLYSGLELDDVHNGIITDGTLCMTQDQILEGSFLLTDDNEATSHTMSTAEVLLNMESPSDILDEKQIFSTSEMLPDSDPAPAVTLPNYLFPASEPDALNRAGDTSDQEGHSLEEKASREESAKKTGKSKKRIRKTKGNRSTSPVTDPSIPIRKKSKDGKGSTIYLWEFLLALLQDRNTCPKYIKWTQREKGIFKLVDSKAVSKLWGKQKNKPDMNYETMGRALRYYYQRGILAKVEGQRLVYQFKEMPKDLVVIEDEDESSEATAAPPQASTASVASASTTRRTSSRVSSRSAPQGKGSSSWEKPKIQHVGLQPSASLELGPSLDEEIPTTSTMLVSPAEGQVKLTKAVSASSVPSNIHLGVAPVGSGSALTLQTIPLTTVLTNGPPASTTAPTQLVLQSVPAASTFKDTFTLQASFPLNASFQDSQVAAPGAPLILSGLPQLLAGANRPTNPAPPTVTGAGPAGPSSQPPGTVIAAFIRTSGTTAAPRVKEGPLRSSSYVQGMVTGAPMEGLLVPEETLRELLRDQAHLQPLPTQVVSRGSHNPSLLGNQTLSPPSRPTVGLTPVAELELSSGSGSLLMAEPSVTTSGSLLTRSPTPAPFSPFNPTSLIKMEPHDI
# Outline: as §1
# ELK4 = biological target: T3, ELK4 (Homo sapiens, UniProt P28324-2 1-405); settings: protein: recombinant; tags: N-terminal GST; dsDNA, one strand shown
# T3 sequence: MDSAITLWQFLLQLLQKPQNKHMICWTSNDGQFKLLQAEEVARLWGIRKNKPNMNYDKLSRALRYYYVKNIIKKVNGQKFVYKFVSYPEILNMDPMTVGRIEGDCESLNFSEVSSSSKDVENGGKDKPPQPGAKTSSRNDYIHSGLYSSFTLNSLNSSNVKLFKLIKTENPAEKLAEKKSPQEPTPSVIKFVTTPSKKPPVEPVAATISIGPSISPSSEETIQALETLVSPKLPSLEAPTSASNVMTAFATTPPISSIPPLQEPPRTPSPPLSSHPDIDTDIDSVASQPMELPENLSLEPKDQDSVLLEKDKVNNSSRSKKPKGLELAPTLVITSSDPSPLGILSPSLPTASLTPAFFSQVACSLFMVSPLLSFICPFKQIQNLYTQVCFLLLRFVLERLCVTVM
# Outline: as §1
# ETV2 = biological target: T4, ETV2 (Homo sapiens, UniProt O00321 1-342); settings: protein: recombinant; tags: N-terminal GST; dsDNA, one strand shown
# T4 sequence: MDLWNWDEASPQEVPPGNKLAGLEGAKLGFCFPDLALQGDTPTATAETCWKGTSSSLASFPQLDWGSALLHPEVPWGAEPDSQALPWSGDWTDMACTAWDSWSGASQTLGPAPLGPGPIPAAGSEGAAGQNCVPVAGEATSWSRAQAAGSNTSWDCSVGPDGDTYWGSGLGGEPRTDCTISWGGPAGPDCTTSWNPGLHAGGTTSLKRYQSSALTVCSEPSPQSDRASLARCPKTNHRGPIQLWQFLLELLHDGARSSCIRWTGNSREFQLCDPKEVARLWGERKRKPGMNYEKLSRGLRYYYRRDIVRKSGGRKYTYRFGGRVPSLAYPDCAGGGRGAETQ
# Outline: as §1
# ELF3 = biological target: T5, ELF3 (Homo sapiens, UniProt P78545 1-371); settings: protein: recombinant; tags: N-terminal GST; dsDNA, one strand shown
# T5 sequence: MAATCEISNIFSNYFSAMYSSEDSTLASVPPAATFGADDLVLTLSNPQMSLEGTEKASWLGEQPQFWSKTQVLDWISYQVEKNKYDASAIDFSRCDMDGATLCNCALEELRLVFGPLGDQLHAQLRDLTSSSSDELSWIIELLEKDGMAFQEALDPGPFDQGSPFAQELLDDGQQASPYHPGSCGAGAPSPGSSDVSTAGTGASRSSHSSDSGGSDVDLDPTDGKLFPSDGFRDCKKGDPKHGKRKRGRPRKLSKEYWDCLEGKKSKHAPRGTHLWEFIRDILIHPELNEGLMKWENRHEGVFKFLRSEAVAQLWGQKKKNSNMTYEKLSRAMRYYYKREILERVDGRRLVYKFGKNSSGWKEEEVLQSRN
# Outline: as §1
# CRX = CRX (Homo sapiens, UniProt O43186 1-299); settings: protein: recombinant; tags: N-terminal GST; dsDNA, one strand shown
# Sequence of CRX (O43186 whole entry): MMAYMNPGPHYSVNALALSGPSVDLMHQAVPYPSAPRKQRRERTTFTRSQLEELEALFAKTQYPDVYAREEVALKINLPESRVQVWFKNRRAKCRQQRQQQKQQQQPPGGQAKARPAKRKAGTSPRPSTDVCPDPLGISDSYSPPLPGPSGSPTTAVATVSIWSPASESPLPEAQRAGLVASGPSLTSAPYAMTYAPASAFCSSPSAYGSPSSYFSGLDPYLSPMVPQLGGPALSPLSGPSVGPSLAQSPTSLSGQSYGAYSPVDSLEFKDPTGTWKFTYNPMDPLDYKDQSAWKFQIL
# Outline: as §1
# ETV1 = ETV1 (Homo sapiens, UniProt P50549 1-477); settings: protein: recombinant; tags: N-terminal GST; dsDNA, one strand shown
# Sequence of ETV1 (P50549 whole entry): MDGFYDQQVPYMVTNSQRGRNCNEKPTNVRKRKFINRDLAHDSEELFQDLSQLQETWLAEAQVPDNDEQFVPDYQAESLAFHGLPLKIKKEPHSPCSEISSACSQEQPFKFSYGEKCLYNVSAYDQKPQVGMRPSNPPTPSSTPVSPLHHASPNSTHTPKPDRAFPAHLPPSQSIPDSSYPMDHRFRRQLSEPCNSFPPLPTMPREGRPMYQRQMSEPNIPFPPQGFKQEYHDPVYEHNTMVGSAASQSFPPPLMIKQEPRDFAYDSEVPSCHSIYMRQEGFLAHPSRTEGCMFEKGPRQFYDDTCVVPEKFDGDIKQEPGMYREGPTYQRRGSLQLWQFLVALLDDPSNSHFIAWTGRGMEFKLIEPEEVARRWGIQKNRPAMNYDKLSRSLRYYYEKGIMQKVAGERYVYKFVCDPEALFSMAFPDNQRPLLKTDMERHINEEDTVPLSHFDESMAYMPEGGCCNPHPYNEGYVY
# Outline: as §1
sequence,measurement,setting,value
AATATG,binding signal,FEV,"1.12 fold enrichment (6-mer frequency, TF over GST control)"
same,binding signal,ETV5,"1.2 fold enrichment (6-mer frequency, TF over GST control)"
same,binding signal,HSF1,"1.12 fold enrichment (6-mer frequency, TF over GST control)"
same,binding signal,SPIC,"1.28 fold enrichment (6-mer frequency, TF over GST control)"
same,binding signal,ELF4,"1.16 fold enrichment (6-mer frequency, TF over GST control)"
same,binding signal,ELK4,"1.18 fold enrichment (6-mer frequency, TF over GST control)"
same,binding signal,ETV2,"1.07 fold enrichment (6-mer frequency, TF over GST control)"
same,binding signal,ELF3,"1.21 fold enrichment (6-mer frequency, TF over GST control)"
same,binding signal,CRX,"1.1 fold enrichment (6-mer frequency, TF over GST control)"
same,binding signal,ETV1,"1.13 fold enrichment (6-mer frequency, TF over GST control)"
